Holding throughout (assay): NCI-60 one-dose screen, 48 h (100 = growth as untreated, 0 = no growth, -100 = all killed)
What all share (conditions): 10 µM unless noted

Assay [1] deals with T-47D breast.
Assay [2] relates to BT-549 breast.
The subject of assay [3] is MDA-MB-435 melanoma.
For assay [4], the system named is SW-620 colon.
Assay [5] has as its system MCF7 breast.
Assay [6] deals with HCT-116 colon.
For assay [7], the system named is HCC-2998 colon.
Assay [8] concerns KM12 colon.

About 83,000 compounds went through this panel and 20% of them were active in at least one assay; those are over-represented in the sample as a whole.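 The endpoint reported here, percent growth, reads 100 for growth as untreated, 0 for no net growth and -100 for all cells dead.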 A number with no mark means an inactive call. Active and inactive are the calls of the source. Rule for the calls: active = growth percent below 10; inactive = the rest.

As to `CN1CCN(c2ccc(Nc3nc(NCCCNS(=O)(=O)c4ccc(C(F)(F)F)cc4)c4sccc4n3)cc2)CC1`, the growth in assay [1] is -29% (active); in assay [2] it was -88.1% (active); in assay [3], -62.4% (active); in assay [4] it was -33.5% (active); in assay [5], -70% (active); in assay [6] it was -73.8% (active). The growth in assay [7] was -63.5% (active); in assay [8] it was -25.2% (active).
Take `Cc1ccc2c(n1)C(=O)C(Cl)=C(Nc1cccc(C(=O)OC(C)(C)C)c1)C2=O`: the growth in assay [1] is 59.1%; in assay [2] it was 102%; in assay [3], 97.9%; in assay [4], 64.3%; in assay [5], 53.3%; in assay [6], 14%. Further, the growth is 113% in assay [7] and 99.2% in assay [8].
In the case of `CC(=O)OC[C@@]12Oc3c(cccc3-c3ccc(O)c4c3O[C@]3(COC(C)=O)C(=C4O)C(=O)C[C@H](C)[C@@H]3OC(C)=O)C(O)=C1C(=O)C[C@H](C)[C@@H]2OC(C)=O`, the growth in assay [1] was 4.37% (active); in assay [2], -1.88% (active); in assay [3], 13%; in assay [4], 17.8%; in assay [5] it was 5.84% (active); in assay [6], 10.8%. The growth in assay [7] was 23.7%; in assay [8], 8.74% (active).
Regarding `C(=N\Nc1nc(N/N=C/c2ccc3c(c2)OCO3)nc(N2CCCCC2)n1)/c1ccc2c(c1)OCO2`, the growth in assay [1] is 87.2%; in assay [2], 122%; in assay [3], 98.5%; in assay [4], 82.4%; in assay [5], 54.8%; in assay [6], 47.9%. Further, the growth in assay [7] was 83.8%; in assay [8], 86.2%.
Take `O=C(N/N=C\c1ccc([N+](=O)[O-])cc1)c1ccc2nc(-c3ccc(Br)cc3)[nH]c2c1`: the growth in assay [1] is 9.87% (active); in assay [2], 6.72% (active); in assay [3] it was 23.9%; in assay [4] it was 5.34% (active); in assay [5], -4.44% (active); in assay [6], -37.2% (active). The growth in assay [7] is 5.66% (active); in assay [8] it was 11.7%.
For the molecule `CC(Nc1ncnc2ccc(-c3cnc(N)nc3)cc12)c1ccccc1` (centres undefined), the growth in assay [1] was 12.2%; in assay [2], 19.9%; in assay [3], 50.4%; in assay [5] it was 18.5%; in assay [6], 33%; in assay [7], 43%. In addition, the growth in assay [8] is 54.7%.
As to `CC(=O)c1c([Si](C)(C)C)c2cc(C#N)ccn2c1C(=O)c1ccc(Br)cc1`, the growth in assay [1] was 73.8%; in assay [2], 97.5%; in assay [4], 87.2%; in assay [5], 82.5%; in assay [6], 56%; in assay [7], 89.9%.
For the molecule `O=C1[C@@H]2Cc3c([nH]c4ccccc34)[C@@H](c3ccc(Cl)cc3)N2C(=O)CN1C1CCN(Cc2c(F)cccc2F)CC1`, the growth was 56.8% in assay [1]; 46.3% in assay [2]; 46.9% in assay [3]; 15.3% in assay [5]; 17.8% in assay [6]; 6.16% (active) in assay [7]. Moreover, in assay [8], the growth is 35.1%.
For `CN1CCN(c2ccc(Nc3nc(NCCNS(=O)(=O)c4ccc(Cl)cc4)c4sccc4n3)cc2)CC1`, the growth in assay [1] is 84.3%; in assay [2], 111%; in assay [3], 95.4%; in assay [5], 83.2%; in assay [6] it was 58.5%; in assay [7] it was 108%. The growth in assay [8] is 93.7%.
As to `CCC1=Cc2c(OC)cccc2OC12C=Cc1c(OC)cccc1O2` (centres undefined), the growth was 46.8% in assay [1]; 46.6% in assay [2]; 30% in assay [4]; 10.8% in assay [5]; 8.84% (active) in assay [6]; 2.34% (active) in assay [7]. Besides, in assay [8], the growth was 12.4%.
`CC1(C)CC[C@]2(C(=O)O)CC[C@]3(C)C(=CC[C@@H]4[C@@]5(C)CC[C@H](NOCCCN)C(C)(C)[C@@H]5CC[C@]43C)[C@@H]2C1`: the growth in assay [1] is 73.1%; in assay [2] it was 80%; in assay [3] it was 91.7%; in assay [5], 68.2%; in assay [6], 57.2%; in assay [7], 76.3%. Also, the growth in assay [8] is 80.9%.
Regarding `C#CCOc1ccccc1/C=N/Nc1nc(-c2ccc(Cl)cc2)cs1`, the growth is 71.9% in assay [1]; 128% in assay [2]; 93.4% in assay [4]; 77.5% in assay [5]; 90.7% in assay [6]; 120% in assay [7]. Besides, in assay [8], the growth was 91.4%.
Take `NS(=O)(=O)c1ccc(Nc2nc(N/N=C/C=C/c3ccccc3)nc(Nc3ccccc3)n2)cc1`: the growth was 18.9% in assay [1]; 65.9% in assay [2]; 51.1% in assay [4]; 16% in assay [5]; 29.5% in assay [6]; 38.3% in assay [7]. Further, the growth in assay [8] was 55.4%.
In the case of `COc1cc(C(=O)c2cc(C(C)=O)c3cccc(C)n23)cc(OC)c1OC`, the growth is 20.3% in assay [1]; 25.8% in assay [2]; 26% in assay [4]; 20.3% in assay [5]; 16.6% in assay [6]; 61.1% in assay [7]. The growth in assay [8] was 29.8%.
Consider `CN1CCN(c2ccc(Nc3nc(NCCCNS(=O)(=O)c4ccc(Cl)cc4)c4sccc4n3)cc2)CC1`, for which the growth in assay [1] is 11.6%; in assay [2] it was -70.2% (active); in assay [4] it was 20.7%; in assay [5], 20%; in assay [6], 1.81% (active); in assay [7], 20%. The growth in assay [8] was 23.3%.

These data come from PubChem BioAssay (NCI).
